Laboratory results taken from ChEMBL document CHEMBL3988442, “University of Dundee, Small-Polar-MMV Screening Library” (2021).
For some of these results: Potency and affinity values are given separately.

Tests used:
Design in all cases: scale not given: direction of the effect not stated beside the values
[1] = target: Protein translocase subunit SecA (Escherichia coli (strain K12)) (UniProt P10408); test: Assay to Identify E. coli SecA ATPase Inhibitors; format: functional; conditions: 30 µM
[2] = target: T1, Ubiquitin-activating enzyme e1, putative (Leishmania donovani (strain BPK282A1)) (UniProt E9BSI1); test: Leishmania donovani Ubiquitin Activating Enzyme (LdE1); format: functional; conditions: 30 µM
T1 sequence (whole entry): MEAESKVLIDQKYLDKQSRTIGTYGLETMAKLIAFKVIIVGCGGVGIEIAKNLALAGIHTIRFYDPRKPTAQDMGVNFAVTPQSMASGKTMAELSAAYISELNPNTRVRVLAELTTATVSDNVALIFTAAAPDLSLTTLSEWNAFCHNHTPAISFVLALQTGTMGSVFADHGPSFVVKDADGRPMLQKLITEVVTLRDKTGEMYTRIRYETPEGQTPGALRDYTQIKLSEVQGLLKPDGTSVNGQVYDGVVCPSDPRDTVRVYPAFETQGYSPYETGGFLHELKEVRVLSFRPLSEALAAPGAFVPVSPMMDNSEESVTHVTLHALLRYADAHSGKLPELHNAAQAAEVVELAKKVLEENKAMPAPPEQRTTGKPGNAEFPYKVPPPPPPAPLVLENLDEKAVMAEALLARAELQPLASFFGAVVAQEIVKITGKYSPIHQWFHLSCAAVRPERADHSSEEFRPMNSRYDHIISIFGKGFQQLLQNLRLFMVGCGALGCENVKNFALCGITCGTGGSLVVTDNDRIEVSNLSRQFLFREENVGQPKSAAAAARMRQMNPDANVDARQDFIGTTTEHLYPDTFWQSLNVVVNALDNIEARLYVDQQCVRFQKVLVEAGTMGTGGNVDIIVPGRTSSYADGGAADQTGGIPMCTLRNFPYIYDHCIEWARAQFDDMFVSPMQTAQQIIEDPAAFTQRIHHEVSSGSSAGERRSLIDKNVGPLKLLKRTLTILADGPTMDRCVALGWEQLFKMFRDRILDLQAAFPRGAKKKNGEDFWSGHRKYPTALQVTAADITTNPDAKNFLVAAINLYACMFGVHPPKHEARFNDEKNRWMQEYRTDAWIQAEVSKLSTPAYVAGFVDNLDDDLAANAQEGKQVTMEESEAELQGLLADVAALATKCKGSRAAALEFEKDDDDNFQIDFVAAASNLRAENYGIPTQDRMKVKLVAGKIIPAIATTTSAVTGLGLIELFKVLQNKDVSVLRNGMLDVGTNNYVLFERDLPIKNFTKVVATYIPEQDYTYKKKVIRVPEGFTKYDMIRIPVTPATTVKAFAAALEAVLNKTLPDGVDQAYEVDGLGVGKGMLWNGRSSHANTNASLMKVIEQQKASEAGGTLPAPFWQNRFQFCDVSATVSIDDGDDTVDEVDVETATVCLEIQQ

[3] = target: AMP-activated protein kinase, AMPK (Homo sapiens) (UniProt P54646+O43741+P54619+Q9UGJ0+Q9Y478+Q13131+Q9UGI9); test: AMP-dependent Kinase enzyme assay. An in vitro enzyme assay that detects ADP turnover that is directly proportional to AMPK activity. This uses naive AMPK that is activated during the assay with MK-8722; format: functional; conditions: 30 µM
[4] = target: Sialic acid-binding Ig-like lectin 9 (Homo sapiens) (UniProt Q9Y336); test: Hs-Siglec9 ALPHAscreen SOP 20170721; conditions: 10 µM
Trypanosoma cruzi = test: Trypanosoma cruzi phosphomannomutase and mannose-1-phosphate guanylyltransferase assay; format: functional; conditions: 10 µM
[5] = target: T2, Arginase-2, mitochondrial (Homo sapiens) (UniProt P78540); test: in vitro enzyme assay to detect the production of urea directly proportional to the activity of Arginase II; format: functional; conditions: 33.3 µM; also: in the data most compounds retested in dose-response had high values
T2 sequence (whole entry): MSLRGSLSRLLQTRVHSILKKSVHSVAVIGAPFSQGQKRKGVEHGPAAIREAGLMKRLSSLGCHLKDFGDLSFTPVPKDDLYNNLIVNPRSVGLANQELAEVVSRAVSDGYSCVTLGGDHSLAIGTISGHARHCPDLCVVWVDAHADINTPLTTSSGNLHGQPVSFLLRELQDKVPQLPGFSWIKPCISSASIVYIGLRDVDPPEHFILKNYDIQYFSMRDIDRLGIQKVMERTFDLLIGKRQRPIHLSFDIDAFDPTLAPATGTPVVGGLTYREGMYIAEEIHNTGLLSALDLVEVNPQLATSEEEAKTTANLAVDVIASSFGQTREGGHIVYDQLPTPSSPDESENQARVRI

[6] = target: T3, Proteasome subunit beta (Trypanosoma cruzi) (UniProt O96673); test: Trypanosoma cruzi proteasome chymotrypsin-like activity (TcProtChymo) assay.; also: in the data most compounds retested in dose-response had high values; format: functional; conditions: 9.37 µM
T3 sequence (whole entry): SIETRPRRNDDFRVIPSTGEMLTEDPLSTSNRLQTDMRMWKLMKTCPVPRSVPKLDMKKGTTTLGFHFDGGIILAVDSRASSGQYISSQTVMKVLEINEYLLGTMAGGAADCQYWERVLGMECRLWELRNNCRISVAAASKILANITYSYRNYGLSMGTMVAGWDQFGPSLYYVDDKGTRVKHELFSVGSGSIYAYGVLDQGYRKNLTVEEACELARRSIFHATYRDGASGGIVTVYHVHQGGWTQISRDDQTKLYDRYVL

Homo sapiens = species on record: Homo sapiens; test: To identify inhibition of the IFN signalling (Jak-Stat) pathway via expression of an eGFP reporter gene under the control of an IFN-stimulated response element (ISRE) containing MxA promoter.; format: functional; conditions: 30 µM
[7] = target: T4, Tyrosyl-tRNA synthetase, putative (Trypanosoma cruzi (strain CL Brener)) (UniProt Q4DSP6); test: Trypanosoma cruzi tyrosyl tRNA synthetase (TcYRS) _High Tyrosine SOP; format: functional; conditions: 30 µM; also: in the data most compounds retested in dose-response had high values
T4 sequence (whole entry): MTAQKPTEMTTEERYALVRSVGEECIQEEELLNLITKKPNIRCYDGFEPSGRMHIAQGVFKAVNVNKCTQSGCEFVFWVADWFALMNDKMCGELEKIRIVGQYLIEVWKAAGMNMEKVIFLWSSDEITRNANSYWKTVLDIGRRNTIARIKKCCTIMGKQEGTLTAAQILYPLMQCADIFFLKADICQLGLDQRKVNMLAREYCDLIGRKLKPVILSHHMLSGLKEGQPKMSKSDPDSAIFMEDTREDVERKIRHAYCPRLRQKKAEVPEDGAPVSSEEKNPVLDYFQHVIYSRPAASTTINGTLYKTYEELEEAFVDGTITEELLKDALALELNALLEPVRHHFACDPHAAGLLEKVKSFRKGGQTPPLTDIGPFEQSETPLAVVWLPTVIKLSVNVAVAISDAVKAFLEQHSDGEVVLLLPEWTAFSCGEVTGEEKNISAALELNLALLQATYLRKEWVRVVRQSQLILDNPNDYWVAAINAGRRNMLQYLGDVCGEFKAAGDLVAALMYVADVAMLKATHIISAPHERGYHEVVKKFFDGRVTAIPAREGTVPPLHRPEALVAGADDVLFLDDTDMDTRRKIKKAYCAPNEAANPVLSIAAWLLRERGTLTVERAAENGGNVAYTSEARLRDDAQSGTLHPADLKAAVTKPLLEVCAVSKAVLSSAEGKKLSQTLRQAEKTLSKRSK

[8] = target: T4, Tyrosyl-tRNA synthetase, putative (Trypanosoma cruzi (strain CL Brener)); test: Trypanosoma cruzi tyrosyl tRNA synthetase (TcYRS) SOP; format: functional; conditions: 30 µM
[9] = target: Chromo domain-containing protein 1 (Saccharomyces cerevisiae (strain ATCC 204508 / S288c) (Baker's yeast)) (UniProt P32657); test: ScCHD-1 Enzyme Inhibition Assay; format: functional; conditions: 30 µM; also: in the data most compounds retested in dose-response had high values
Sequence of Chromo domain-containing protein 1 (Saccharomyces cerevisiae (strain ATCC 204508 / S288c) (Baker's yeast)) (P32657 whole entry, the tested form may be a part): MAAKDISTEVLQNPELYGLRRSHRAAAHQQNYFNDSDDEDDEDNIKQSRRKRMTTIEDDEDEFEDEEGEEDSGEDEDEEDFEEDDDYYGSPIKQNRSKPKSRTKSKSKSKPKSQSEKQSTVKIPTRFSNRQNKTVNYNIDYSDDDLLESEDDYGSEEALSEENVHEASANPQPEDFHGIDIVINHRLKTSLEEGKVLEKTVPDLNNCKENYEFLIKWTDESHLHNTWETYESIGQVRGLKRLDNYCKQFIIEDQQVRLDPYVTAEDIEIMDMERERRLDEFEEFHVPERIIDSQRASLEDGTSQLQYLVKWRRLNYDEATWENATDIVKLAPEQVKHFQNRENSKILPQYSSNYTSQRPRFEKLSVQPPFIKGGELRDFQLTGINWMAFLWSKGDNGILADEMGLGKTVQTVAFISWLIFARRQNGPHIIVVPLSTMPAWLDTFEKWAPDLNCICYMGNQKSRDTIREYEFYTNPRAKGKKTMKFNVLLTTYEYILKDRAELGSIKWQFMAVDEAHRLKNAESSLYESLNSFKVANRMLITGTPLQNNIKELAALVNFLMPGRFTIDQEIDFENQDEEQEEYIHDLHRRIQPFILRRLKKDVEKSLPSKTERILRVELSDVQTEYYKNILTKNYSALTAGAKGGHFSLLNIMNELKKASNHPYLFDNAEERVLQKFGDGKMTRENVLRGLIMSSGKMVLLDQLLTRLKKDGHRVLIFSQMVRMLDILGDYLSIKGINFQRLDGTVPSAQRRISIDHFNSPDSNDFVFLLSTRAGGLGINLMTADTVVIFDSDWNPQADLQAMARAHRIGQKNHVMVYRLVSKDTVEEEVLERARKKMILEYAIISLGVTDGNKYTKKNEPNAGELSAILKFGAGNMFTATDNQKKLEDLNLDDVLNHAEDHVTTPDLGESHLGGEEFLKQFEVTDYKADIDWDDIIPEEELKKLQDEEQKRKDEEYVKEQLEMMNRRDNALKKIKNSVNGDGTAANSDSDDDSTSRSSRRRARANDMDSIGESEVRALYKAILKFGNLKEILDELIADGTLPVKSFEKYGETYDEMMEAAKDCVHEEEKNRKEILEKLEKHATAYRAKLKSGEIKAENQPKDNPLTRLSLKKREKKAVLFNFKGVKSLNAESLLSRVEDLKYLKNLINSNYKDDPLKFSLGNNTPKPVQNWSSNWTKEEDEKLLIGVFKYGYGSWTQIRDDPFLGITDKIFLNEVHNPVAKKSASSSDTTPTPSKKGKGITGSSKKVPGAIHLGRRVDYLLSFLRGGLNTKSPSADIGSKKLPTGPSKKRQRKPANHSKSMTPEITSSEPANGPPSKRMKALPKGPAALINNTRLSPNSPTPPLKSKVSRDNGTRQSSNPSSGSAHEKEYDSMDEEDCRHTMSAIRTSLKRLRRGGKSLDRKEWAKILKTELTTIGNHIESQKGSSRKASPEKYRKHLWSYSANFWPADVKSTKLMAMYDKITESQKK

Sequence of Sialic acid-binding Ig-like lectin 9 (Homo sapiens) (Q9Y336 whole entry): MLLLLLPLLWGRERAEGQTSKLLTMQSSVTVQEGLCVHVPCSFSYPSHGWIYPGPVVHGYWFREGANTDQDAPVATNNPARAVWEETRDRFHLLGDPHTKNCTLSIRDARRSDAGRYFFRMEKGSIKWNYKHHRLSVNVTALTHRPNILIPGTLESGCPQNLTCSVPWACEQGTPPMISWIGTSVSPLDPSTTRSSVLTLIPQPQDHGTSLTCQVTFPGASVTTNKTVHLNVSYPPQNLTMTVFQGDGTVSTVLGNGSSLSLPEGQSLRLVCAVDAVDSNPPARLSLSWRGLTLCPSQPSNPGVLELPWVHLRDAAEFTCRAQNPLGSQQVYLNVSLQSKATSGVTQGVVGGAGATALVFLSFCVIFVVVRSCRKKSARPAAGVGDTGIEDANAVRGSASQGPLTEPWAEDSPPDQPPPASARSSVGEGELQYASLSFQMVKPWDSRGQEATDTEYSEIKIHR
Sequence of Protein translocase subunit SecA (Escherichia coli (strain K12)) (P10408 whole entry): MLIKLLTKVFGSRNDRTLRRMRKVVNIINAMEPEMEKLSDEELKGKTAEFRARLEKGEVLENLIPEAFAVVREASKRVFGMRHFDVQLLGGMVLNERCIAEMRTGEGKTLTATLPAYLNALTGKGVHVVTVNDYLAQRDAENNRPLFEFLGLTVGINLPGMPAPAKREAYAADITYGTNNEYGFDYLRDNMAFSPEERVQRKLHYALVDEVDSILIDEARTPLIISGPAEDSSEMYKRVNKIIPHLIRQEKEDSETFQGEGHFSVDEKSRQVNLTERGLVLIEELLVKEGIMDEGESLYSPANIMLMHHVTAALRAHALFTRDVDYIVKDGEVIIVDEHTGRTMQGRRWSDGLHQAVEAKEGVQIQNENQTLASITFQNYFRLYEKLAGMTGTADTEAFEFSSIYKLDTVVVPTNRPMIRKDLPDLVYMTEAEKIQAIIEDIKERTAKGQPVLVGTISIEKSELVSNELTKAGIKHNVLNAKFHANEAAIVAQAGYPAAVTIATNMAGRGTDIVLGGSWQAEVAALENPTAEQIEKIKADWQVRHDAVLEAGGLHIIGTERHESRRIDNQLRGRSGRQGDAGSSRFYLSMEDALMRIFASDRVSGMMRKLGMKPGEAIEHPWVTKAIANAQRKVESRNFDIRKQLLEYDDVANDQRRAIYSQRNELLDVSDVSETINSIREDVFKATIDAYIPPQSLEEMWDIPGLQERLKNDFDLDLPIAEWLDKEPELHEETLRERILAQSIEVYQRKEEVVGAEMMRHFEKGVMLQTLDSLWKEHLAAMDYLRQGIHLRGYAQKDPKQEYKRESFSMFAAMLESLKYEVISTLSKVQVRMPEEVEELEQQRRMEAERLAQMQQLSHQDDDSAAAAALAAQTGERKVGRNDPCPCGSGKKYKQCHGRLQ

Structure (SMILES) | Percent Effect [1] [%] | Percent Effect [2] [%] | Percent Effect [3] [%] | Percent Effect [4] [%] | Percent Effect (Trypanosoma cruzi) [%] | Percent Effect [5] [%] | Percent Effect [6] [%] | Percent Effect (Homo sapiens) [%] | Percent Effect [7] [%] | Percent Effect [8] [%] | Percent Effect [9] [%]
CO[C@H]1CCN(C(=O)Cc2ccccn2)[C@H]1Cc1ccncc1 | -0.476 | 16 | 1.42 | -1.93 | -4.53 | -2.56 | 8.02 | 7.43 | 3.19 | 11.5 | -2.72
Cc1nccnc1N1CC[C@@H](NC(=O)c2cnccn2)[C@H](O)C1 | -5.54 | 13.5 | -3.54 | 17.2 | 7.53 | 2.86 | 3.62 | 2.71 | 2.65 | 14.6 | -0.902
Cc1n[nH]c(C)c1C1CCCN1C(=O)NCCSC(C)(C)C (configuration not stated) | -2.09 | 0 | 3.06 | -3.83 | -1.37 | -0.909 | 0.887 | 4.14 | 3.23 | -2.5 | -1.95
CC1CN(C)c2ccccc2CN1C(=O)c1ccc[nH]1 (configuration not stated) | -4.68 | 5.48 | -8.65 | -2.78 | -0.196 | 0.455 | 12.9 | 20.4 | 5.38 | 10 | -4.57
Cc1nc(C)n(CC2CN(Cc3cccc(C#N)c3)CCO2)n1 (configuration not stated) | -0.461 | 13.5 | -1.52 | 2.34 | 2.74 | 0.802 | 14.6 | 0.861 | -10.3 | 18.5 | -3.18
CCCc1cc(C(=O)N2CCCC(n3ccnc3C)C2)[nH]n1 (configuration not stated) | -3.55 | 5.06 | -3.54 | 9.52 | 3.87 | 3.04 | -7.94 | 15.5 | 3.45 | 11.4 | -1.51
Cc1ccccc1OCCC(=O)OC(C)C(=O)Nc1sccc1C(N)=O (configuration not stated) | -2.66 | -2.7 | 6.19 | -3.07 | -9.09 | -10.2 | 8.33 | 44.8 | -15.1 | -16.1 | 15.1
c1csc(CN2C[C@@H]3OCCN(CC4CCCO4)[C@@H]3C2)c1 (some centres not stated) | -3.09 | 5.48 | -0.633 | 5.1 | -1.39 | -1.2 | 10.2 | 4.94 | 5.21 | 16.1 | 1.15
O=C(NCc1nnc2n1CCC2)N(Cc1ccco1)C1CC1 | -0.0964 | 8.11 | -2.14 | 3.8 | -2.12 | -2.86 | 20.3 | 14.6 | 3.7 | 12.2 | -2.31
CN(C)c1ncc(CN2CCOC(C(=O)Nc3ccccc3)C2)cn1 (configuration not stated) | -0.531 | 16 | 2.21 | -8.34 | 2.36 | 71.6 | 18.6 | 23.5 | 3.19 | 14.1 | -7.74
Cc1noc(C)c1CNC(=O)N1CCN(Cc2cscn2)CC1 | -5.7 | 15.8 | -5.03 | 9.82 | 5.45 | 0.766 | 3.51 | -2.83 | 6.37 | 17.1 | -14.9
CC[C@H](C)[C@H](NC(=O)Cc1csc(-c2cccc(Cl)c2)n1)C(=O)O | -3.85 | 9.33 | 11.6 | 11.9 | 0.982 | -4.75 | 12.6 | -8.02 | 4.23 | 7.69 | -5.96
COc1cn(-c2ccccc2)nc1C(=O)NCCCN1CCCC(C)C1 (configuration not stated) | -5.93 | 0 | 1.22 | 18 | 2.62 | 0.356 | -2.2 | 5.68 | 4.85 | 9.76 | -1.59
O=S(=O)(c1cccs1)N1CC[C@H](O)[C@@H]1Cc1ccncc1 | -3.12 | 13.5 | 9.88 | -0.784 | -4.79 | 2.23 | 22.9 | -0.0803 | 4.32 | 12.8 | -1.7
COc1ccccc1N1CCC(CNCc2cccc(OC)c2OC)C1 (configuration not stated) | -3.66 | 10.8 | -14.2 | 3.03 | 6.51 | -13.6 | 7.75 | 18.9 | 13.3 | 23.5 | -8.44
Fc1cccc(-c2nc(CN3CCCCC3Cn3cncn3)co2)c1 (configuration not stated) | -2.29 | 7.59 | 1.61 | 1.08 | 7.65 | 1.52 | 1.72 | -27.5 | 3.45 | 13.9 | -6.86
Cc1nnc(N2CCC(CNC(=O)OC(C)(C)C)CC2)c(C#N)c1C | -4.74 | 7.79 | -1.74 | -8.54 | 1.47 | -0.21 | 7.2 | 26.6 | 2.86 | 11.8 | -16.5
